Assay outcomes: PubChem BioAssay, several laboratories
SENP8 block-1: SENP8 protease inhibition; Q96LD8; purified SENP8, Z-RLRGG-aminoluciferin cleavage, luminescence; inhibition, % at 10 µM; 330,000 compounds, 1.2% hits; AID 2540; in the data active = inhibition above about 50%
Target sequence (Q96LD8 whole entry, looked up): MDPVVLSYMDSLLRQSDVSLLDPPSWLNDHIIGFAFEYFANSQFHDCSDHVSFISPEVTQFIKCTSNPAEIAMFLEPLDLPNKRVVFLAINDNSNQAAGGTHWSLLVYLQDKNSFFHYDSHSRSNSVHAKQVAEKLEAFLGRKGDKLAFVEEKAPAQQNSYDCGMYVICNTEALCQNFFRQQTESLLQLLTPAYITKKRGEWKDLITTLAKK
SENP6 inh: blocks the human protease SENP6 | Q9GZR1 | Recombinant SENP6 catalytic domain, aminoluciferin luminescence | inhibition, % at 10 µM | 330,000 compounds, 1.8% hits;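 active = inhibition above about 50% at the single tested dose, limit read from the data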
Platelet DG rel: platelet dense granule release activity; human platelet-rich plasma, SFLLRN dense granule ATP release, luminescence; inhibition, %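 (compounds screened at 7.5 µM in platelet-rich plasma)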; 300,000 compounds, 0.22% hits;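 active = mean replicate score, as percent of positive control, at or above 50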
SENP8 block-2: blocks human SENP8 cleavage of Nedd8 substrate; Q96LD8; recombinant SENP8, Nedd8 substrate fluorescence; inhibition, % at 20 µM; 360,000 compounds, 0.64% hits; in the data active = inhibition mostly above about 40%, no sharp cut-off; inactive = mostly below about 27%
SENP7 block: SENP7 protease inhibition; recombinant SENP7, Z-RLRGG-aminoluciferin luminescence, 40 min; inhibition, % at 5 µM; 330,000 compounds, 1.5% hits;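 active = inhibition above about 50% at the single test dose, limit read from the data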
Target sequence (Q9BQF6 706-1050 limits assumed): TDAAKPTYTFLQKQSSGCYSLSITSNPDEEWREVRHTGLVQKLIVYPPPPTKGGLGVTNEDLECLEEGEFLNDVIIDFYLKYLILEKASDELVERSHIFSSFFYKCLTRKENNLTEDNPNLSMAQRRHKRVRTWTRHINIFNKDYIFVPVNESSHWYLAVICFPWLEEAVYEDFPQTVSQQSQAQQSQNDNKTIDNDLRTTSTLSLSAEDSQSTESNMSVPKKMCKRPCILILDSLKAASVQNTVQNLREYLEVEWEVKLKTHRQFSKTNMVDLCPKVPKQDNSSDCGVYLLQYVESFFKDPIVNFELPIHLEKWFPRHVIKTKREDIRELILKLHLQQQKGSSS
Large screens that a line does not name were inactive. Only some compounds are listed: those with a hit (about 2.4% of all), similar ones and a draw of the others.

CC1=NN(c2ccccc2)C(=O)/C1=C/c1c(O)n(-c2ccc(F)cc2)[nH]c1=O	SENP6 inh 58
Cc1cccc(C)c1NC(=O)C(c1ccccc1)n1c(-c2ccccc2)nc2ccccc21 (configuration not stated)	none (no result: SENP8 block-1, SENP6 inh, Platelet DG rel, SENP7 block)
CCOC(=O)c1c2c(n(C)c1C)C(=O)C(=O)c1ccc(Br)cc1-2	SENP8 block-1 93, SENP6 inh 94, SENP8 block-2 114, SENP7 block 97
O=C(O)C1C2C=CC(C2)C1C(=O)Nc1ccc2c(c1)OCCO2 (configuration not stated)	none
C[C@@](Cc1ccc(O)c(O)c1)(NN)C(=O)O	SENP8 block-2 39 (no result: SENP8 block-1, SENP6 inh, Platelet DG rel, SENP7 block)
CC(C)(C)OC(=O)CN1C(=O)S/C(=C\c2ccc(-c3cccc(C(=O)O)c3)o2)C1=O	SENP8 block-1 68.0, SENP6 inh 78.0 (no result: SENP8 block-2)
Nc1c(C(=O)N/N=C/c2ccccc2)cnn1-c1ccccc1	SENP6 inh 67, SENP7 block 51
COc1cccc(N2C(=O)C(CC(=O)Nc3ccccc3)N(C3CCCCC3)C2=O)c1 (configuration not stated)	none
Cc1cccc(N2CCN(C(=O)COc3ccc4c(C)cc(=O)oc4c3C)CC2)c1C	none
Oc1cccc2ccc(/C=C/c3cccs3)nc12	SENP8 block-1 88, SENP6 inh 96, SENP7 block 95
COc1ccc(Br)cc1CNC(=O)c1ccc2c(c1)N(C)CCS2	Platelet DG rel 97
Oc1cc(O)cc(-c2cc3ccc(O)cc3o2)c1	SENP8 block-1 53
Cc1c(CN(C)C)c2c(n1C)C(=O)c1ccc(Br)cc1-2	none
CCN(CC)c1ccc(/C=C(\C#N)C(=O)c2ccc(Br)cc2)cc1	SENP8 block-2 50 (no result: SENP8 block-1, SENP6 inh, SENP7 block)
Cc1ccc(NC2=C(NC(=O)c3ccccc3)C(=O)c3ccccc3C2=O)cc1Cl	SENP8 block-2 62
COC(=O)c1sccc1NC(=O)Nc1ccccc1F	SENP8 block-1 88, SENP6 inh 70, SENP7 block 98
CN(C)c1ccc(/C=C/c2ccc3ccccc3n2)cc1	Platelet DG rel 97 (no result: SENP8 block-1, SENP6 inh, SENP7 block)
COc1cc(/C=N/n2cnnc2)ccc1OCc1ccc(C)cc1	Platelet DG rel 62
CCOC(=O)N1CCN(Cc2cc(=O)oc3cc4c(cc23)CCC4)CC1	Platelet DG rel 78
Cc1csc(N/N=C/c2ccccn2)n1	SENP8 block-1 85, SENP6 inh 87, SENP7 block 83
COc1cc(SC)ccc1C(=O)Nc1cccc(C)n1	none
O=c1ccn([C@@H]2O[C@H](CNCc3ccccc3OCc3ccc(Cl)cc3Cl)[C@@H](O)[C@H]2O)c(=O)[nH]1	none (no result: SENP8 block-1, SENP6 inh, Platelet DG rel, SENP7 block)
COc1cc2c(cc1OC)-c1cc(Nc3ccccc3C)nc(=O)n1CC2	Platelet DG rel 93
CCOC(=O)CNC(=O)c1cccs1	none
COC1=C(N)C(=O)c2nc(C)ccc2C1=O	SENP8 block-2 99 (no result: SENP8 block-1, SENP6 inh, Platelet DG rel, SENP7 block)
O=C(N/N=C/c1cccnc1)c1ccc2ccccc2c1O	none (no result: Platelet DG rel)
NC(=O)C1CCN(C(=O)C(=O)c2cn(CC(=O)N3CCCCCC3)c3ccccc23)CC1	none
Cc1cc2c(=Cc3ccc(N(C)C)cc3)c3ccccc3n2[n+]1C	SENP8 block-2 43 (no result: SENP8 block-1, SENP6 inh, Platelet DG rel, SENP7 block)
CC1(C)Cc2cccc(C(=O)NC3CCN(Cc4ccccc4)CC3)c2O1	none
CCOc1cc(N2CCOCC2)c(OCC)cc1NC(=O)c1cnccn1	SENP8 block-2 32 (no result: Platelet DG rel)
CCOc1cc(CNc2ccc(O)cc2)cc(Br)c1OCc1ccccc1F	SENP8 block-2 41
COc1cccc(C(=O)Nc2cccc(C(C)=O)c2)c1	none
Cc1ccc(NC(=S)NNC(=O)Nc2ccccc2)cc1	SENP6 inh 52
CCn1c2ccccc2c2nnc(NN)nc21	none
Cc1nn(C(C)(C)C)c(C)c1/C=N/OC(=O)Nc1ccc(Cl)c(Cl)c1	SENP6 inh 59
C=CCOc1ccc(/C=C/C(C)=N\O)cc1	SENP8 block-1 83, SENP6 inh 79, SENP7 block 89
Cc1ccc(N=Nc2ccc(O)c3ncccc23)cc1	SENP8 block-2 43 (no result: SENP8 block-1, SENP6 inh, SENP7 block)
Cc1ccc(/C=N/NC(=O)c2nn(C)cc2Cl)cc1	Platelet DG rel 53
Oc1ccccc1/C=N/Nc1cc(N2CCCC2)nc(N2CCCC2)n1	SENP8 block-2 58
COC(=O)C1=CN(c2cccc(OCc3ccccc3)c2)C(N)=C(C#N)C1c1cccc(F)c1 (configuration not stated)	none (no result: SENP8 block-1, SENP6 inh, Platelet DG rel, SENP7 block)
CN(C)c1ccc(/C=N/N=C2/NC(=O)/C(=C/c3ccc([N+](=O)[O-])cc3)S2)cc1	SENP6 inh 68.8 (no result: Platelet DG rel)
COc1ccc(C(c2c(C)n(C)n(-c3ccccc3)c2=O)c2c(C)n(C)n(-c3ccccc3)c2=O)cc1OC	none
CCCn1c(/C=N/Nc2nc3ccccc3[nH]2)nc2ccccc21	none (no result: SENP8 block-1, SENP6 inh, Platelet DG rel, SENP7 block)
O=C(Cn1cc(C(F)(F)F)cc(Cl)c1=O)NCc1ccc(F)cc1	none
COc1cc(C(c2sc3nc(C)nn3c2O)N2CCOCC2)cc(OC)c1OC (configuration not stated)	Platelet DG rel 67
O=C(CC1C(=O)NCCN1Cc1ccccc1C(F)(F)F)NC1CCCCC1 (configuration not stated)	none
CC/C(C)=N\N=C\c1c(O)n(CC)c2cc(C3=NNC(=O)CC3)ccc12	Platelet DG rel 75
CCN(C[C@H]1N[C@@](CC)(C(=O)OC)[C@H]2C(=O)N(C)C(=O)[C@@H]12)C(=O)Nc1ccccc1	none (no result: Platelet DG rel)
Cc1ccc(N2C(=N)/C(=C3/Nc4ccccc4S3)C(c3ccccc3)C2=O)cc1 (configuration not stated)	none (no result: SENP8 block-1, SENP6 inh, Platelet DG rel, SENP7 block)
CCOc1ccccc1N1CC(C(=O)Nc2nccs2)CC1=O (configuration not stated)	Platelet DG rel 52
N#C/C(=N/Nc1ccc(OC(F)(F)F)cc1)C(N)=S	SENP6 inh 79, SENP8 block-2 46
Cc1ccc(NC(=O)CSCC(=O)Nc2ccccc2N2CCCCC2)cc1	none
COc1cccc(NC(=O)c2c(F)cccc2F)c1	none (no result: Platelet DG rel)
CC(=O)c1ccc(-c2ccc(C(=O)N3CCCc4ccccc43)o2)cc1	none
COCCCNS(=O)(=O)c1ccc(Oc2ncc(C(F)(F)F)cc2Cl)cc1	none
Cn1c(=O)n(C)c2cc(S(=O)(=O)NCc3ccco3)ccc21	none
Cc1cc(NC(=O)c2noc3c2CCc2ccccc2-3)no1	none
CCOc1ccccc1Nc1cc2n(c(=O)n1)CCc1cc(OC)c(OC)cc1-2	Platelet DG rel 90
CCCCc1c(C)c(C#N)c2[nH]c3ccccc3n2c1=O	none
Cc1occc1C(=O)N=Nc1c(O)n(C)c2ccccc12	SENP6 inh 72.8, SENP7 block 74.6
CC1CCC/C(=C\Nc2ccc(C(=O)O)c(O)c2)C1=O (configuration not stated)	none
CCOC(=O)c1c2c(n(Cc3ccccc3)c1C)C(=O)C(=O)c1ccccc1-2	SENP8 block-2 100 (no result: SENP8 block-1, SENP6 inh, Platelet DG rel, SENP7 block)
CCN1C(=C(C#N)C#N)C=Cc2ccccc21	none
